Source: PubChem BioAssay
Most compounds without a hit are left out; they make up all but 2.4% or so of the library.
D2 PAM-1: human D2 receptor positive allosteric modulation | P14416 | DiscoveRx D2 beta-arrestin cells, luminescence, 90 min; 100% = 57 uM dopamine signal | potentiation, % (no concentration beside the values) | actives 0.23% (n = 360,000) | AID 624464; in the data active means potentiation above about 50%; inconclusive means mostly about 30% to 49%
Target sequence (P14416 whole entry, looked up): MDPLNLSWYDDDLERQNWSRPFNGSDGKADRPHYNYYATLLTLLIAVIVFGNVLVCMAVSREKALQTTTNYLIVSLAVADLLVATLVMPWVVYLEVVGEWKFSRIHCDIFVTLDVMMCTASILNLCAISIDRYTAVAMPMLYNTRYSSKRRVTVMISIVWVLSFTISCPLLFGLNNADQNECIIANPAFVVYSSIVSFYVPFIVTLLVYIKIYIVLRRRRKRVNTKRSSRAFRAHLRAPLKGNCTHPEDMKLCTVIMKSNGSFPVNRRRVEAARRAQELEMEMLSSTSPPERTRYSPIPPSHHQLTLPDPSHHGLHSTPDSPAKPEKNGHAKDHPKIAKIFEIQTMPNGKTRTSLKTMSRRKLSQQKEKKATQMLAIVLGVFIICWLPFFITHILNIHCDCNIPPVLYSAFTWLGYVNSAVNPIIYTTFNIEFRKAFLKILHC
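PathHunter D2 cells, attached overnight at 37 deg C, received compound in DMSO plus dopamine at EC20 (50 nM final) for 90 min at 37 deg C. Beta-arrestin recruitment was read as luminescence after 1 h with detection reagent at ambient temperature.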
D2 PAM-2: D2 dopamine receptor (human) potentiation | P14416 | potentiation, % at 10 µM | HEK293 T-REx D2, calcium flux, EC20 dopamine potentiation | actives 0.34% (n = 340,000);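 active means potentiation over 3 SD above the plate norm, cut at about 30% in these data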
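Cells plated with tetracycline inducer and held overnight at 30 C; calcium dye loaded 30–90 min at room temperature; baseline taken, compound added and read 180 s; EC20 dopamine then added and read 180 s.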
D2 ag-1: agonists of human D2 dopamine receptor | activation, % at 2 µM | HEK293 T-REx D2 cells, calcium flux agonist mode | actives 0.53% (n = 340,000) | AID 485358 | P14416;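 active means activation over 3 SD above normal in the single-dose calcium agonist read, cut at about 30% in these data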
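Calcium-flux readout, 1 cycle/sec over 180 s following compound pin transfer, in inducible HEK293 Trex D2 cells (force-coupled); dopamine controls included. Positive calcium responses during this window marked compounds as potential agonists.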
D2 antag: antagonists of human D2 dopamine receptor | HEK293 TREx D2 cells, calcium flux, dopamine EC80 | inhibition, % at 10 µM | actives 2% (n = 340,000) | AID 485344; in the data active means inhibition above about 30%; inactive means below that, where a call was filed
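Read-out: kinetic calcium fluorescence (1 cycle/s) in inducible HEK293 T-REx D2 cells after an EC80 dopamine addition that followed 180 s compound preincubation. Loss of the dopamine response indicates antagonism.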
D2 ag-2: human D2 receptor agonism in beta-arrestin assay. activation, % (test concentration not listed). actives 0.084% (n = 360,000). DiscoveRx PathHunter D2 beta-arrestin, luminescence, 90 min; 100% = 57 uM dopamine signal; in the data active means activation above about 40%; inconclusive means between about 15% and that limit
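DiscoveRx PathHunter D2 beta-arrestin cells (2,100/well) attached overnight, then compound-stimulated 90 min at 37 C in HBSS/10 mM HEPES/0.1% Tween-20 buffer; beta-galactosidase complementation read by luminescence after 1 h at ambient temperature. Dopamine 57 uM final (EC100) as control.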
D3 ag: confirmation of human D3 dopamine receptor agonists, beta-arrestin. AID 720506. Potency, µM (doses to about 76.9 µM), most hits filed as activators. DiscoveRx D3 beta-arrestin cells, luminescence, 90 min. actives 4% (n = 2,300). shares compounds with D2 ag-1; further: nearly all actives have a fitted effect of over 70% in size
D2 ag-3: activates human D2 dopamine receptor in D3 counterscreen | shares compounds with D2 ag-1 | DiscoveRx PathHunter D2 beta-arrestin, luminescence, 90 min; response scale: percent relative to full dopamine signal | Potency, µM (top dose mostly 76.9 µM), hits mostly activators | actives 5.9% (n = 2,300) | AID 720507; further: nearly all actives have a fitted effect of over 70% in size
Of the large screens only hits and unclear results are named; the others gave an inactive call (follow-up assays come after a bar, where shown). Unless noted, the call rests on the fitted dose curve; in most records, active means well fitted activation curve with a large enough effect; inconclusive means small, poorly fitted or top-dose-only effect; inactive means flat fitted curve, though single readings scatter.

CCCCN(C)C(=O)Cn1c(C2CC(=O)N(c3ccc(C)cc3)C2)nc2ccccc21 (stereo not given)	none (no result: D2 PAM-1, D2 antag, D2 ag-2)
COc1ccc(-c2nn(CC(=O)Nc3ccc(Cl)c(Cl)c3)c(=O)c3ccccc23)cc1	D2 ag-1 54 | D3 ag inactive | D2 ag-3 inactive
CN1CCC(=O)N([C@H](CSc2ccccc2)c2ccccc2)CC1	none
COCC(C)n1c(SCc2ccc(OC)c(F)c2)nc2ccccc2c1=O (stereo not given)	none (no result: D2 PAM-2, D2 ag-1, D2 antag)
Cc1cccc(C)c1OCC(O)CN1CCN(c2ccccn2)CC1 (stereo not given)	D2 PAM-1 inconclusive, D2 ag-1 77, D2 antag 78, D2 ag-2 inconclusive | D3 ag 0.2µM | D2 ag-3 5µM
COc1cccc(NC(=O)COc2coc(CN3CCc4ccccc4C3)cc2=O)c1	none
Cn1c(SCc2ccc(F)cc2)nnc1-c1cnccn1	none
O=C(c1cccs1)N1CCN(CCc2ccccc2)CC1	D2 ag-1 43, D2 antag 42 | D3 ag inactive | D2 ag-3 inactive
CCOC(=O)c1c(C)c(C(=O)NCCCN2CCCC2=O)c(C)n1CC	D2 ag-1 62 | D3 ag inactive | D2 ag-3 inactive
CCN(CC)CCCNC(=O)c1cc2c(-c3cccc(OC)c3)nn(C)c2s1	none
Cc1onc(-c2ccccc2Cl)c1C(=O)NCCCN1CCOCC1	none
CC1(c2ccccc2)NC(=O)N(CC(=O)Nc2ccc(S(=O)(=O)Nc3ncccn3)cc2)C1=O (stereo not given)	D2 ag-1 53, D2 antag 50 | D3 ag inactive | D2 ag-3 inactive
CN(C)S(=O)(=O)c1ccc(N2CCCC2)c(C(=O)NNC(=O)COc2cccc(F)c2)c1	none | D3 ag inactive | D2 ag-3 inactive
CCOC(=O)N1CCC(NCCNC(=O)c2ccco2)CC1	D2 ag-1 76, D2 antag 38 | D3 ag inactive | D2 ag-3 inactive
CC1CN(CC(=O)Nc2ccc(Br)cn2)CC(C)O1 (stereo not given)	none
Cc1noc(C)c1COc1ccc(C(=O)N(C)CCOc2ccccc2)cc1	none | D3 ag inactive | D2 ag-3 inactive
O=S(=O)(c1ccc2[nH]c3c(c2c1)CCCCC3)N1CCN(c2ccccc2)CC1	none (no result: D2 PAM-1, D2 PAM-2, D2 antag, D2 ag-2)
Cn1c(N2CCN(c3ccccn3)CC2)nc2c1c(=O)n(Cc1ccc(Cl)cc1)c(=O)n2C	D2 ag-1 47, D2 antag 49 | D3 ag inactive | D2 ag-3 inconclusive
CC(=O)c1ccc(NC(=O)COC(=O)CCN2C(=O)c3cccc([N+](=O)[O-])c3C2=O)cc1	none
COC(=O)C1CCN(Cc2cc(=O)oc3cc(OC)ccc23)CC1	D2 ag-1 56 | D3 ag inconclusive | D2 ag-3 inconclusive
CCOc1ccc(CCNC(=O)c2ccc(C)c(-n3c(C)nc4cccnc43)c2)cc1OCC	none (no result: D2 PAM-1, D2 antag, D2 ag-2)
O=C(NCCCN1CCN(c2ccccc2F)CC1)C1CCCN(S(=O)(=O)c2cnc[nH]2)C1 (stereo not given)	D2 ag-1 68, D2 antag 65 | D3 ag inconclusive | D2 ag-3 inactive
COc1ccc(CN(C(=O)/C=C/C(=O)c2ccc(OC)cc2O)C(C(=O)NC2CCCCC2)c2ccncc2)cc1 (stereo not given)	D2 ag-1 35 | D3 ag inactive | D2 ag-3 inactive
CC[C@H](C)[C@H](NC(=O)CNC(=O)COc1cc2c(c3oc(=O)cc(C)c13)CCC(C)(C)O2)C(=O)O	none
CCN(CC)c1ccc2cc(C(N)=O)c(=N)oc2c1	D2 ag-1 44 | D3 ag inactive | D2 ag-3 inactive
COCCNC(=S)Nc1cc2oc3ccccc3c2cc1OC	D2 ag-1 57, D2 antag 30 | D3 ag inactive | D2 ag-3 inactive
CCOc1ccc(/C=N/NC(=O)c2nnn(-c3nonc3N)c2-c2cccs2)cc1	none | D3 ag inactive | D2 ag-3 inactive
Cc1ccc([N+](=O)[O-])cc1NC(=O)C1CCCC1	none
Cc1ccc(-c2nc(C)c(CCNC(=O)c3cccs3)s2)cc1	none (no result: D2 PAM-1, D2 antag, D2 ag-2)
CCNS(=O)(=O)c1ccc2c3c(cccc13)C(=O)N2	D2 ag-1 48 | D3 ag inactive | D2 ag-3 inactive
Cc1ccc(C)c(CN2CCN(c3ncccn3)CC2)c1	D2 ag-1 75, D2 antag 60, D2 ag-2 53 | D3 ag inactive | D2 ag-3 inconclusive
COC(=O)c1sccc1NC(=S)N1CCCCC1	none
COc1ccc(-c2noc(N3CCC(C(=O)N4CCN(c5cccc(OC)c5)CC4)CC3)n2)cc1	none (no result: D2 PAM-1, D2 antag, D2 ag-2)
CCOc1ccccc1NC(=O)C1CCC(CNS(=O)(=O)c2ccc3c(c2)CCCC(=O)N3)CC1 (stereo not given)	none (no result: D2 PAM-1, D2 ag-1, D2 antag, D2 ag-2)
CC(C)(C)OC(=O)N1CCC(CNC(=O)c2ccc(F)cc2)CC1	D2 ag-1 32 | D3 ag inactive | D2 ag-3 inactive
CCOc1ccc(/C(O)=C2/C(=O)C(=O)N(c3ncccn3)C2c2ccccc2)cc1 (stereo not given)	D2 ag-1 50 | D3 ag inactive | D2 ag-3 inactive
CCCCNCCOc1ccccc1-c1ccccc1	D2 antag 69 | D3 ag inactive | D2 ag-3 inactive
Cc1ccc(NC(=O)CN2C(=O)c3ccccc3Sc3ccc(C(=O)N4CCCC4)cc32)cc1	none (no result: D2 PAM-1, D2 antag, D2 ag-2)
O=C(CN1CCN(c2ccc(O)cc2)CC1)Nc1cc(S(=O)(=O)N2CCCC2)ccc1Cl	D2 ag-1 54, D2 antag 44 | D3 ag 40µM | D2 ag-3 inconclusive
C=CCNC(=O)c1cccc(NS(=O)(=O)c2ccc(Cl)cc2)c1	none
Cc1cc(C)n2nc(-c3ccc(F)cc3)nc2n1	none (no result: D2 PAM-2, D2 ag-1, D2 antag) | D3 ag inactive | D2 ag-3 inactive
Cc1cc(NC(=O)C2CCCN2C(=O)Nc2c(C)cccc2C)ccc1-n1cnnn1 (stereo not given)	none
CCOC(=O)C1(CCOc2ccccc2)CCN(Cc2cccn2-c2ncccn2)CC1	none | D3 ag inactive | D2 ag-3 inactive
CC1(C)C2CC[C@]1(C)C(=O)N(CCCCN1CCN(c3ccccn3)CC1)C2=O	D2 PAM-1 inconclusive, D2 ag-1 86, D2 antag 116, D2 ag-2 70 | D3 ag inconclusive | D2 ag-3 0.063µM
COc1ccc(OC)c(-c2nc(C(=O)NCCCN3CCOCC3)cc3c2[nH]c2ccccc23)c1	none
